Reference: PubChem BioAssay AID1159580 (chemical genetic matrix, 2015)
Screen size: about 5,500 compounds; about 2,000 (36%) were called active. Not shown: some 18% with an inconclusive outcome. No stated cut-off is given here; in the data, active means normalized growth mostly below about 0.91 (no sharp cut-off); inconclusive means no clear call, values can overlap the other calls; inactive means mostly above about 0.92. This is one part of the list.

Assay: chemical genetic growth profiling, strain panel (AID 1159580);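 further: tested at 20 µM; growth read once vehicle control cultures reached saturation at 30 °C; 1 = growth at the plate median or of vehicle wells; lower values mean less growth of the strain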
Conditions: growth OD

Measured: normalized growth

COC(=O)c1c(C)cc(OC(=O)c2c(C)c(Cl)c(O)c(C=O)c2O)c(C)c1O
inactive: S. cerevisiae deletion strains, locus YAL013W, strain DEP1, hits give low values 1 | S. cerevisiae deletion strains, locus YBR021W, strain FUR4, hits give low values 1 | S. cerevisiae deletion strains, locus YBR229C, strain ROT2, hits give low values 1 | S. cerevisiae deletion strains, locus YCL029C, strain bik1, hits give low values 0.985 | S. cerevisiae deletion strains, locus YDL035C, strain GPR1, hits give low values 1.01 | S. cerevisiae deletion strains, locus YDL074C, strain BRE1, hits give low values 1 | S. cerevisiae deletion strains, locus YDL101C, strain DUN1, hits give low values 0.978 | S. cerevisiae deletion strains, locus YDL134C, strain PPH21, hits give low values 0.994 | S. cerevisiae deletion strains, locus YDL185W, strain tfp1, hits give low values 0.963 | S. cerevisiae deletion strains, locus YDL192W, strain arf1, hits give low values 0.993 | S. cerevisiae deletion strains, locus YDR101C, strain arx1, hits give low values 0.995 | S. cerevisiae deletion strains, locus YDR150W, strain NUM1, hits give low values 0.984 | S. cerevisiae deletion strains, locus YDR162C, strain NBP2, hits give low values 0.997 | S. cerevisiae deletion strains, locus YDR318W, strain mcm21, hits give low values 0.99 | S. cerevisiae deletion strains, locus YDR388W, hits give low values 0.985 | S. cerevisiae deletion strains, locus YDR502C, strain sam2, hits give low values 0.984 | S. cerevisiae deletion strains, locus YEL061C, strain CIN8, hits give low values 0.99 | S. cerevisiae deletion strains, locus YER110C, hits give low values 0.989 | S. cerevisiae deletion strains, locus YER155C, strain BEM2, hits give low values 1 | S. cerevisiae deletion strains, locus YER167W, strain BCK2, hits give low values 1 | S. cerevisiae deletion strains, locus YGL078C, strain dbp3, hits give low values 0.984 | S. cerevisiae deletion strains, locus YGL086W, strain mad1, hits give low values 0.993 | S. cerevisiae deletion strains, locus YGL248W, strain PDE1, hits give low values 0.979 | S. cerevisiae deletion strains, locus YGR078C, strain PAC10, hits give low values 0.988 | S. cerevisiae deletion strains, locus YGR135W, strain pre9, hits give low values 0.982 | S. cerevisiae deletion strains, locus YGR229C, strain SMI1, hits give low values 0.971 | S. cerevisiae deletion strains, locus YGR252W, strain gcn5, hits give low values 1 | S. cerevisiae deletion strains, locus YHR030C, strain SLT2, hits give low values 0.993 | S. cerevisiae deletion strains, locus YHR079C, strain IRE1 (second series), hits give low values 0.987 | S. cerevisiae deletion strains, locus YHR094C, strain hxt1, hits give low values 0.987 | S. cerevisiae deletion strains, locus YHR129C, strain ARP1, hits give low values 1 | S. cerevisiae deletion strains, locus YHR200W, strain rpn10, hits give low values 0.985 | S. cerevisiae deletion strains, locus YIL066C, strain RNR3, hits give low values 0.973 | S. cerevisiae deletion strains, locus YIL073C, strain SPO22, hits give low values 0.906 | S. cerevisiae deletion strains, locus YIL125W, strain kgd1, hits give low values 1 | S. cerevisiae deletion strains, locus YIR030C, strain dcg1, hits give low values 0.983 | S. cerevisiae deletion strains, locus YJL095W, strain BCK1, hits give low values 1.01 | S. cerevisiae deletion strains, locus YJL134W, strain LCB3, hits give low values 0.989 | S. cerevisiae deletion strains, locus YJL168C, strain set2, hits give low values 0.992 | S. cerevisiae deletion strains, locus YJL187C, strain SWE1 (second series), hits give low values 0.983 | S. cerevisiae deletion strains, locus YJR043C, strain POL32, hits give low values 1 | S. cerevisiae deletion strains, locus YJR075W, strain HOC1, hits give low values 1 | S. cerevisiae deletion strains, locus YKL009W, strain mrt4, hits give low values 0.984 | S. cerevisiae deletion strains, locus YKL068W, hits give low values 0.984 | S. cerevisiae deletion strains, locus YKL085W, strain MDH1 (second series), hits give low values 0.996 | S. cerevisiae deletion strains, locus YKL085W, strain MDH1, hits give low values 0.996 | S. cerevisiae deletion strains, locus YKL190W, strain CNB1, hits give low values 0.992 | S. cerevisiae deletion strains, locus YKR001C, strain vps1, hits give low values 0.989 | S. cerevisiae deletion strains, locus YLR039C, strain RIC1, hits give low values 1 | S. cerevisiae deletion strains, locus YLR058C, strain SHM2, hits give low values 0.988 | S. cerevisiae deletion strains, locus YLR102C, strain apc9, hits give low values 0.982 | S. cerevisiae deletion strains, locus YLR262C, strain YPT6, hits give low values 0.968 | S. cerevisiae deletion strains, locus YLR268W, strain sec22, hits give low values 0.972 | S. cerevisiae deletion strains, locus YLR330W, strain CHS5, hits give low values 0.993 | S. cerevisiae deletion strains, locus YLR342W, strain FKS1 (second series), hits give low values 0.979 | S. cerevisiae deletion strains, locus YLR371W, strain rom2, hits give low values 0.98 | S. cerevisiae deletion strains, locus YLR418C, strain cdc73, hits give low values 1 | S. cerevisiae deletion strains, locus YML016C, strain PPZ1, hits give low values 0.992 | S. cerevisiae deletion strains, locus YML032C, strain rad52, hits give low values 0.981 | S. cerevisiae deletion strains, locus YML124C, strain tub3, hits give low values 0.985 | S. cerevisiae deletion strains, locus YMR078C, strain ctf18, hits give low values 0.981 | S. cerevisiae deletion strains, locus YMR223W, strain ubp8, hits give low values 0.979 | S. cerevisiae deletion strains, locus YMR263W, strain SAP30, hits give low values 0.971 | S. cerevisiae deletion strains, locus YMR307W, strain GAS1, hits give low values 0.972 | S. cerevisiae deletion strains, locus YNL067W, strain RPL9B, hits give low values 0.995 | S. cerevisiae deletion strains, locus YNL128W, strain TEP1, hits give low values 0.998 | S. cerevisiae deletion strains, locus YNL153C, strain GIM3, hits give low values 0.986 | S. cerevisiae deletion strains, locus YNL233W, strain BNI4, hits give low values 0.989 | S. cerevisiae deletion strains, locus YNL250W, strain rad50, hits give low values 0.997 | S. cerevisiae deletion strains, locus YNL271C, strain bni1, hits give low values 0.996 | S. cerevisiae deletion strains, locus YNL298W, strain CLA4, hits give low values 0.98 | S. cerevisiae deletion strains, locus YNL307C, strain MCK1, hits give low values 0.98 | S. cerevisiae deletion strains, locus YNL322C, strain KRE1, hits give low values 1 | S. cerevisiae deletion strains, locus YNR052C, strain pop2, hits give low values 0.979 | S. cerevisiae deletion strains, locus YOL006C, strain TOP1, hits give low values 1.03 | S. cerevisiae deletion strains, locus YOL012C, strain htz1 0.881 | S. cerevisiae deletion strains, locus YOL147C, strain pex11, hits give low values 0.981 | S. cerevisiae deletion strains, locus YOR061W, strain CKA2, hits give low values 0.999 | S. cerevisiae deletion strains, locus YOR069W, strain VPS5, hits give low values 0.986 | S. cerevisiae deletion strains, locus YOR136W, strain idh2, hits give low values 0.993 | S. cerevisiae deletion strains, locus YOR144C, strain elg1, hits give low values 0.978 | S. cerevisiae deletion strains, locus YOR184W, strain ser1, hits give low values 0.976 | S. cerevisiae deletion strains, locus YOR316C, strain cot1, hits give low values 0.996 | S. cerevisiae deletion strains, locus YPL055C, strain LGE1, hits give low values 0.984 | S. cerevisiae deletion strains, locus YPL241C, strain CIN2, hits give low values 0.989 | S. cerevisiae deletion strains, locus YPR119W, strain clb2, hits give low values 0.975 | S. cerevisiae deletion strains, locus YPR141C, strain kar3, hits give low values 0.986 | S. cerevisiae deletion strains, locus YPR163C, strain tif3, hits give low values 0.977 | S. cerevisiae deletion strains, locus YPR167C, strain met16, hits give low values 0.993 | S. cerevisiae deletion strains, strain wtn01, hits give low values 0.975 | S. cerevisiae strains, strain wild type, hits give low values 1.01
